# Source: PubChem BioAssay (NCI)
# This is part of a sample that, as a whole, favours compounds with a hit. Of some 83,000 tested, about 20% had one in any assay.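 Interpretation: 100, growth as untreated; towards 0, rising growth inhibition; 0, no net growth; 0 to -100, cell death. Compounds scoring below 10 were considered active.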 Unmarked numbers belong to inactive results. Activity calls are given as the source filed them.
# Legend:
# Test in all cases: NCI-60 one-dose screen, 48 h (100 = growth as untreated, 0 = no growth, -100 = all killed)
# Settings in all cases: 10 µM unless noted
# HCT-15 colon = test system: HCT-15 colon
# HT29 colon = test system: HT29 colon
# SNB-75 CNS = test system: SNB-75 CNS
# SNB-19 CNS = test system: SNB-19 CNS
# U251 CNS = test system: U251 CNS
# PC-3 prostate = test system: PC-3 prostate
# SK-MEL-5 melanoma = test system: SK-MEL-5 melanoma
# UACC-62 melanoma = test system: UACC-62 melanoma
# LOX IMVI melanoma = test system: LOX IMVI melanoma
# SK-MEL-28 melanoma = test system: SK-MEL-28 melanoma
# SK-MEL-2 melanoma = test system: SK-MEL-2 melanoma
# SN12C renal = test system: SN12C renal
# UO-31 renal = test system: UO-31 renal
# TK-10 renal = test system: TK-10 renal
# ACHN renal = test system: ACHN renal
# CAKI-1 renal = test system: CAKI-1 renal
# A498 renal = test system: A498 renal
# CCRF-CEM leukemia = test system: CCRF-CEM leukemia
# MOLT-4 leukemia = test system: MOLT-4 leukemia
# EKVX NSCLC = test system: EKVX NSCLC
Structure (SMILES),growth (HCT-15 colon),growth (HT29 colon),growth (SNB-75 CNS),growth (SNB-19 CNS),growth (U251 CNS),growth (PC-3 prostate),growth (SK-MEL-5 melanoma),growth (UACC-62 melanoma),growth (LOX IMVI melanoma),growth (SK-MEL-28 melanoma),growth (SK-MEL-2 melanoma),growth (SN12C renal),growth (UO-31 renal) [%],growth (TK-10 renal),growth (ACHN renal),growth (CAKI-1 renal),growth (A498 renal),growth (CCRF-CEM leukemia),growth (MOLT-4 leukemia),growth (EKVX NSCLC)
COc1ccc(-c2nc3sc(-c4ccccc4)cn3n2)cc1,30.4%,29.6%,65.2%,65.9%,78.8%,66.5%,34.4%,57.2%,54.4%,67.6%,59.1%,62.6%,61.7,106%,67.5%,60%,43.7%,64.2%,50.7%,–
COc1ccc(-c2csc(NC(=O)N3CCN(c4cc5c(cc4F)c(=O)c(C(=O)O)cn5C4CC4)CC3)n2)cc1,14.6%,2.34% (active),-2.38% (active),20.8%,6.54% (active),-0.577% (active),-39.9% (active),-14.2% (active),-76.4% (active),33.7%,-20.4% (active),5.86% (active),–,25.5%,9.82% (active),29%,-15% (active),7.96% (active),3.03% (active),23.1%
O=c1c2cccc(F)c2sc2c(NCCCNCCO)nc3ccccc3c12,11.4%,-39.8% (active),45.5%,44.1%,38.8%,38.3%,71.7%,59.8%,-86.6% (active),64.2%,89.8%,43.5%,19,48.6%,15.3%,3.45% (active),40.9%,22.7%,-6.18% (active),–
Brc1ccc2[nH]cc(-c3nc(-c4c[nH]c5ccncc45)cs3)c2c1,-67.8% (active),-63.2% (active),51.9%,-79.5% (active),-83.9% (active),-66.8% (active),-44.1% (active),-79.4% (active),-97.4% (active),-95.6% (active),-46.8% (active),-85.6% (active),–,-53% (active),-95.5% (active),-92.6% (active),55.9%,-23.3% (active),-58.4% (active),-67.7% (active)
C[C@]12CC[C@@H]3c4cc(OC(F)F)c(OS(N)(=O)=O)cc4CC[C@H]3[C@@H]1CC[C@@H]2OS(N)(=O)=O,20.1%,106%,-3.22% (active),53.6%,33.1%,52.2%,27%,54.1%,32.8%,50%,36.1%,42%,42.9,100%,40.6%,39.1%,94.8%,22.9%,20.6%,–
CNc1nc2c(s1)C(c1cc(F)ccc1F)CC(=O)N2 (stereo not drawn),42%,82.4%,32.4%,72.2%,67.6%,81.1%,64.5%,50.1%,73.4%,69.6%,61.3%,71%,–,17%,87.8%,51.5%,34.4%,40%,37.3%,97.8%
Brc1c[n+](Cc2ccc3ccccc3c2)cn1Cc1ccc2ccccc2c1,93.6%,7.66% (active),-30.8% (active),17.3%,21.5%,8.5% (active),-85.2% (active),-59.8% (active),-89% (active),-3.7% (active),17.3%,37.6%,77.4,43.6%,90.6%,38.4%,-0.664% (active),5.13% (active),12.6%,–
